# Where “and” joins values, the source holds several entries; their conditions need not be identical. Equal values may be shown once. Records with an inconclusive call do not appear. Calls of active or inactive are those of the source. Unless noted, no stated cut-off is given here; in the data, active means inhibition above about 80%; inactive means the rest.
# Experiments:
# [1] = viability loss in pontine glioma line – cell-based, SU-DIPG-XXV, MIPE5.0, CellTiter-Glo, qHTS, dose response (AID 1347065; cut-off not given, nearly all actives have AC50 up to about 26 µM;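 further: cells exposed to compound for 48 hours before ATP readout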); details: CellTiter-Glo ATP luminescence
# [2] = viability loss in pontine glioma line – cell-based, SU-DIPG-XIII, MIPE5.0, CellTiter-Glo, qHTS, dose response (AID 1347064; cut-off not given, nearly all actives have AC50 up to about 23 µM); details: CellTiter-Glo ATP luminescence
# [3] = growth inhibition of DIPG cells – cell-based, MIPE5.0 library, qHTS (AID 1347068; cut-off not given, nearly all actives have IC50 up to about 30 µM;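 on IC50: cells exposed to compound for 48 hours before viability readout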); details: SU-DIPG-XXV viability
# [4] = growth inhibition of DIPG cells – cell-based, MIPE4.0 library, CellTiter-Glo luminescence, qHTS (AID 1347066; cut-off not given, nearly all actives have AC50 up to about 30 µM;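 further: cells exposed to compound for 48 hours before readout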); details: SU-DIPG-VI viability, CellTiter-Glo ATP luminescence
# [5] = JHH-DIPG-1 glioma cell viability, MIPE5.0 library, CellTiter-Glo luminescence, qHTS (AID 1347067; cut-off not given, nearly all actives have AC50 up to about 26 µM;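 further: cells exposed to compound for 48 hours before readout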); details: JHH-DIPG-1 glioma viability, CellTiter-Glo ATP luminescence
# [6] = growth inhibition, single agent or in combination, cell-based, chromothripsis tumors, cisplatin or BGB combos (AID 1671449); details: LFS_MB_P medulloblastoma cells;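 further: cells exposed for 96 hours; 0% = vehicle DMSO and 100% = killing by high DMSO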
# [7] = growth inhibition, single agent and combos, cell-based, chromothripsis tumors, cisplatin or BGB combos (AID 1671450); details: HDN33 neuroblastoma cells, stronger effect = higher value;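 further: cells exposed to compound for four days; 0% = vehicle DMSO and 100% = cell killing by high DMSO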
# [8] = growth inhibition, single agents and combos, ICB984, cell-based, cisplatin or BGB combos, synergistic combos for chromothripsis tumors (AID 1671451; call rule not given here;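 further: cells exposed for 96 hours before readout; 0% = vehicle DMSO and 100% = killing by high DMSO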); details: ICB984 medulloblastoma cells, drug combinations, stronger effect = higher value
# [9] = growth inhibition, single agents and combos, LFS_MB_1R, cell-based, cisplatin or BGB combos, synergistic combos for chromothripsis tumors (AID 1671452); details: LFS_MB_1R medulloblastoma cells, stronger effect = higher value;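 further: cells exposed for 96 hours before readout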
# [10] = growth inhibition, single agents and combos, HTB85, cell-based, BGB or cisplatin IC20 combos, synergistic combos for chromothripsis tumors (AID 1671453); details: HTB85 osteosarcoma cells, drug combinations, stronger effect = higher value;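 further: cells exposed for 96 hours before readout; 0% = vehicle DMSO and 100% = high DMSO killing control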
# [11] = growth inhibition, single agents and combos, CRL2098, cell-based, BGB or cisplatin IC20 combos, synergistic combos for chromothripsis tumors (AID 1671454); details: CRL2098 osteosarcoma cells, drug combinations, stronger effect = higher value;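 further: cells exposed for 96 h before readout; 0% = vehicle DMSO and 100% = killing by high DMSO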
# [12] = growth inhibition, single agents and combos, HD-MB03, cell-based, BGB or cisplatin IC20 combos, synergistic combos for chromothripsis tumors (AID 1671455; in the data active means inhibition above about 83%;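 further: 0% = vehicle DMSO and 100% = high DMSO as cytotoxic control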); details: HD-MB03 medulloblastoma cells, stronger effect = higher value
# [13] = growth inhibition, single agents and combos, UWB1.289, cell-based, BGB or cisplatin combos, synergistic combos for chromothripsis tumors (AID 1671456); details: UWB1.289 ovarian carcinoma cells, stronger effect = higher value;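 further: cells exposed to compound for four days; 0% = vehicle DMSO and 100% = killing by high DMSO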
# [14] = growth inhibition, single agents and combos, LFS_MB_2R, cell-based, cisplatin combos, synergistic combos for chromothripsis tumors (AID 1671457); details: LFS_MB_2R medulloblastoma cells, stronger effect = higher value;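 further: cells exposed to compound for four days before readout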
# [15] = growth inhibition, MDA-MB-436, cell-based, BGB or cisplatin combos, synergistic combos for chromothripsis tumors (AID 1671458; call rule not given here;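 further: cells exposed for 96 hours; 0% = vehicle DMSO and 100% = killing by high DMSO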); details: MDA-MB-436 breast carcinoma growth inhibition, drug combinations, stronger effect = higher value
# [16] = UWB1.289_BRCA1 ovarian cancer growth, cell-based, BGB or cisplatin combinations (AID 1671459); details: UWB1.289 BRCA1 ovarian carcinoma, drug combinations, stronger effect = higher value
# [17] = drug combination toxicity in non-malignant astrocytes – cell-based, BGB or cisplatin IC20 combos, cytotoxicity control for chromothriptic childhood tumor combination screen (AID 1671460); details: Human astrocytes, viability inhibition, drug combinations, at 0.5 µM, stronger effect = higher value;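 further: cells exposed to compounds for 96 hours before viability readout; 0% = vehicle and 100% = killing control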
# [18] = BT084 cell growth, single and combined drugs, ICGC_MB145, cisplatin and BGB IC40 combos (AID 1671461); details: BT084 medulloblastoma cells, drug combinations, stronger effect = higher value;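 further: cells exposed to drugs for 96 hours; 0% = vehicle DMSO and 100% = high DMSO full killing control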
# [19] = RCMB18 cell growth, single agent and combined, cisplatin and BGB IC40 combos (AID 1671462); details: RCMB18 medulloblastoma cells, stronger effect = higher value;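 further: cells exposed to compound for four days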
# [20] = CRL1545 cell growth, single agent and combined, cisplatin and BGB IC20 combos (AID 1671464); details: CRL1545 osteosarcoma cells, stronger effect = higher value;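 further: cells exposed to compound for 96 hours before readout; 0% = vehicle DMSO and 100% = high DMSO killing control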
# [21] = measured here: combination with BGB IC40, at 0.05 µM
# [22] = measured here: with BGB IC20 combination, at 0.5 µM
# [23] = measured here: with cisplatin IC20 combination, at 0.5 µM
# [24] = measured here: combination with cisplatin, at 0.5 µM
# [25] = measured here: combination with cisplatin, at 5 µM
compound,measurement,setting,value
CCNC1(C(N)=O)CCN(c2ncnc3c2nc(-c2ccccc2Cl)n3-c2ccc(Cl)cc2)CC1,AC50,[1],11.8 µM (active)
Nc1ncnc2c1c(COc1cccc(Cl)c1)nn2C1CCOCC1,outcome,[2],inactive
same,outcome,[3],inactive
CCc1cc(/C(C)=N/OCc2ccc(C3CCCCC3)c(C(F)(F)F)c2)ccc1CN1CC(C(=O)O)C1,AC50,[1],18.6 µM (active)
same,outcome,[4],inactive
O=c1oc2c(C3OCCCO3)c(O)ccc2c2c1CNCC2,outcome,[1],inactive
same,outcome,[5],inactive
same,outcome,[3],inactive
COc1cc(N2CCN(C)CC2)ccc1Nc1ncc2c(n1)N(C)c1ccccc1C(=O)N2,AC50,[1],20.9 µM (active)
same,outcome,[3],inactive
CN1CCN(CCCNc2ncc(Cl)c(-c3cc4c(C(=O)NC5CC5)cccc4s3)n2)CC1,AC50,[1],23.5 µM (active)
same,outcome,[3],inactive
Cc1ccc(NC(=O)c2ccc(CN3CCNCC3)cc2)cc1Nc1nccc(-c2cccnc2)n1,AC50,[1],23.5 µM (active)
same,outcome,[5],inactive
same,outcome,[3],inactive
CC(C)(CNC(=O)c1cccc(-c2noc(C(F)(F)F)n2)c1)c1coc(-c2ccccc2)n1,AC50,[1],20.9 µM (active)
same,outcome,[3],inactive
COc1ccccc1C(=O)Nc1cc2c(cc1N1CCCCC1)n(C)c(=O)n2C,AC50,[1],18.6 µM (active)
same,outcome,[3],inactive
O=C1Nc2nc(-c3c(O)cccc3OCC3CC3)cc([C@@H]3CCCNC3)c2CO1,AC50,[1],18.6 µM (active)
same,AC50,[5],26.3 µM (active)
same,IC50,[3],13.2 µM (active)
Nc1ccc(F)cc1NC(=O)c1ccc(CNC(=O)/C=C/c2cccnc2)cc1,AC50,[1],5.9 µM (active)
same,AC50,[5],9.34 µM (active)
same,IC50,[3],16.6 µM (active)
same,inhibition,"[6]; at 0.5 µM, stronger effect = higher value",-9.27% (inactive) and 17.5% (inactive)
same,inhibition,"[6]; measured here: combination with BGB IC20, at 0.005 µM",-31.2% and 6.89%
same,inhibition,"[6]; measured here: combination with BGB IC40, at 0.005 µM",-55.6% and -31.5%
same,inhibition,[6]; [21],-32.7% and -5.83%
same,inhibition,"[6]; measured here: combination with cisplatin, at 0.5 µM, stronger effect = higher value",16% and 62.9%
same,inhibition,"[6]; measured here: combination with cisplatin, at 5 µM, stronger effect = higher value",108% and 116%
same,inhibition,"[7]; BGB combo, at 5 µM",80.7%
same,inhibition,[7]; at 0.5 µM,12.4% (inactive) and 12.7% (inactive)
same,inhibition,"[7]; cisplatin combo, at 5 µM",80.6% and 84.9%
same,inhibition,[7]; [22],1.48% and 7.37%
same,inhibition,[7]; [23],26.1% and 17.9%
same,inhibition,"[7]; single agent, at 5 µM",78.9% and 79.8%
same,inhibition,"[8]; BGB IC20 combo, at 0.005 µM",6.31% and 11.4%
same,inhibition,"[8]; BGB IC40 combo, at 0.005 µM",6.94% and 2.58%
same,inhibition,"[8]; BGB IC40 combo, at 0.05 µM",84.2% and 81%
same,inhibition,[8]; at 0.5 µM,-12.1% (inactive) and -33.8% (inactive)
same,inhibition,"[8]; cisplatin combo, at 0.05 µM",83.9% and 80.3%
same,inhibition,"[8]; cisplatin combo, at 0.5 µM",-1.65% and -31.4%
same,inhibition,"[8]; cisplatin combo, at 5 µM",-26.1% and -13.8%
same,inhibition,"[8]; measured here: 5 uM single agent, at 5 µM",-14% and -9.96%
same,inhibition,[9]; at 0.5 µM,30% (inactive) and 36% (inactive)
same,inhibition,[9]; [21],-28.7% and -30.1%
same,inhibition,[9]; [24],65% and 50%
same,inhibition,[9]; [25],97% and 96%
same,inhibition,[10]; at 0.5 µM,21% (inactive) and 24% (inactive)
same,inhibition,"[10]; measured here: with BGB IC20, at 0.5 µM",43.2% and 13.5%
same,inhibition,"[10]; measured here: with BGB IC20, at 5 µM",97.2% and 95.3%
same,inhibition,"[10]; measured here: with cisplatin IC20, at 0.5 µM",15.4% and 37.9%
same,inhibition,"[10]; measured here: with cisplatin IC20, at 5 µM",97.9% and 96.5%
same,inhibition,"[10]; single agent, at 5 µM",91.8% and 89.6%
same,inhibition,[11]; at 0.5 µM,-40.8% (inactive) and -34.5% (inactive)
same,inhibition,"[11]; measured here: combination with BGB at IC20, at 0.5 µM",-53.4% and -17.4%
same,inhibition,"[11]; measured here: combination with cisplatin at IC20, at 0.5 µM",-22.2% and -51.8%
same,inhibition,[12]; at 0.5 µM,19.9% (inactive) and 36% (inactive)
same,inhibition,"[12]; measured here: combo with BGB at IC20, at 0.5 µM",24.3% and 36.2%
same,inhibition,"[12]; measured here: combo with cisplatin at IC20, at 0.5 µM",28.3% and 50.6%
same,inhibition,[13]; at 0.5 µM,6.29% (inactive) and 20.9% (inactive)
same,inhibition,"[13]; measured here: inhibition with BGB combination, at 0.05 µM",-10.5% and -21.7%
same,inhibition,"[13]; measured here: inhibition with cisplatin combination, at 0.05 µM",-34.6% and -15.2%
same,inhibition,[14]; at 0.5 µM,19.4% (inactive) and 17.9% (inactive)
same,inhibition,[14]; [24],42.4% and 41%
same,inhibition,[14]; [25],91.1% and 92.2%
same,inhibition,[15]; at 0.5 µM,-0.59% (inactive) and 2.18% (inactive)
same,inhibition,"[15]; measured here: BGB combination, at 0.5 µM",-5.08% and -6.18%
same,inhibition,"[15]; measured here: BGB combination, at 5 µM",27.2% and 23.4%
same,inhibition,"[15]; measured here: cisplatin combination, at 0.5 µM",-7.52% and 1.65%
same,inhibition,"[15]; measured here: cisplatin combination, at 5 µM",37.2% and 38.6%
same,inhibition,"[16]; BGB combination, concentration series, at 5 µM",85.3% and 82.2%
same,inhibition,[16]; at 0.5 µM,1.02% (inactive) and 1.89% (inactive)
same,inhibition,"[16]; cisplatin combination, concentration series, at 5 µM",98.1% and 92.9%
same,inhibition,[17],-0.32% (inactive) and -2.77% (inactive)
same,inhibition,[17]; measured here: combo with BGB IC20,-0.373% and -1.39%
same,inhibition,[17]; measured here: combo with cisplatin IC20,-8.73% and -1.18%
same,inhibition,[18]; at 0.5 µM,39.6% (inactive) and 45% (inactive)
same,inhibition,"[18]; cisplatin combination, at 0.5 µM",58.4% and 61.5%
same,inhibition,"[18]; cisplatin combination, at 5 µM",87.7% and 92.4%
same,inhibition,"[18]; measured here: BGB IC40 combination 0.05 uM, at 0.05 µM",-24% and -23.6%
same,inhibition,"[18]; single agent, at 5 µM",65.3% and 57.1%
same,inhibition,[19]; at 0.5 µM,43.9% (inactive) and 41.5% (inactive)
same,inhibition,"[19]; cisplatin combo, at 5 µM",93.2% and 98.3%
same,inhibition,"[19]; measured here: BGB IC40 combination, at 0.05 µM",-7.17% and -21.6%
same,inhibition,[19]; [24],52.2% and 77.9%
same,inhibition,"[19]; single agent, at 5 µM",82.6% and 79%
same,inhibition,[20]; at 0.5 µM,45.6% (inactive) and 32.9% (inactive)
same,inhibition,[20]; [22],25.5% and 27%
same,inhibition,[20]; [23],54.9% and 35.9%
same,inhibition,"[20]; single agent, at 0.05 µM",-31.6% and 15.5%
same,inhibition,"[20]; single agent, at 5 µM",32.4% and 21.9%

# From PubChem BioAssay
